Compounds with a hit are over-represented: about 3.6% of the library has one in this group of screens.
HSP90 refold inh – HSP90 refolding inhibition in rabbit reticulocyte lysate | luciferase refolding luminescence, 3 h | inhibition, % at 5.6 µM | actives 0.91% (n = 290,000);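 active = inhibition above the screen-wide mean plus 3 SD, computed separately per campaign, cut at about 16% in these data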;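 also: 0% = DMSO wells and 100% = 60 µM geldanamycin wells; inhibitors lower the luminescence because luciferase stays unfolded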
Mdm2 MdmX PPI – human Mdm2/MdmX binding inhibition; SaOS-2 split-luciferase Mdm2/MdmX complementation, luminescence; inhibition, % at 8 µM; actives 3% (n = 330,000); AID 485346;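 active = inhibition of at least 50% at 8 µM in the primary screen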
Target sequence (O15151 whole entry, looked up): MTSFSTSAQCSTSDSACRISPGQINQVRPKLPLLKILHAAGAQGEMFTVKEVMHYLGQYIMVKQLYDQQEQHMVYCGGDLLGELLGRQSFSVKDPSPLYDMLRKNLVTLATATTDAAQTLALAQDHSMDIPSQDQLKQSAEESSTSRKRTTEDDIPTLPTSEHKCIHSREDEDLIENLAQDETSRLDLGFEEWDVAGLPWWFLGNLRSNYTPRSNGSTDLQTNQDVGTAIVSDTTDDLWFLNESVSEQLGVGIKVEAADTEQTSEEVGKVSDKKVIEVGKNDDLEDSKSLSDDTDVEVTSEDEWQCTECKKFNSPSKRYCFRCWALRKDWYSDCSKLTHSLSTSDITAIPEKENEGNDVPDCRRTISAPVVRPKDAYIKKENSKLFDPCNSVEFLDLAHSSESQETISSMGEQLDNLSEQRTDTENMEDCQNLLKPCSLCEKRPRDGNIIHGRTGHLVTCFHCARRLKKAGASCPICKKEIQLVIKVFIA
Target sequence (Q00987 whole entry, looked up): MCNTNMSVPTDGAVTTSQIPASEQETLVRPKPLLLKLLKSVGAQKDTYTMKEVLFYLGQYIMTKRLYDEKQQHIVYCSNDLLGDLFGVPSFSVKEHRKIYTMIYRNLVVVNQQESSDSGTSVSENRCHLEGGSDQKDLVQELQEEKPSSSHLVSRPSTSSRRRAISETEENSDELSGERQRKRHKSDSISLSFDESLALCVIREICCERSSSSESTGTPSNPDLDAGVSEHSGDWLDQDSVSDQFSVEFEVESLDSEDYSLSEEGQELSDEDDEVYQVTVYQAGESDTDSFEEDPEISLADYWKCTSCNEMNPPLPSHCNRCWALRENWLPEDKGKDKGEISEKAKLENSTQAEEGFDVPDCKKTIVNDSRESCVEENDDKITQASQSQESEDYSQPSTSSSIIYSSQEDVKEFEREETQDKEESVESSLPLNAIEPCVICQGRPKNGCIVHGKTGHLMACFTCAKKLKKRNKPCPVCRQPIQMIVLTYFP
CF NFkB inh – cystic fibrosis NF-kB activation inhibition. KKLEB NF-kB-GFP reporter, PAF-induced, GFP fluorescence overnight. inhibition, % at 5 µM. actives 0.86% (n = 360,000). AID 588850;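 active = at least 50% inhibition at 5 µM, scaled per plate between neutral and stimulator controls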;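 also: PAF is a Pseudomonas aeruginosa culture filtrate used as stimulus; plate controls were PAF-stimulated DMSO wells for no effect and unstimulated DMSO wells for full effect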
KKLEB cytotox – counter-screen for CF NF-kB inhibitors: cytotoxicity. KKLEB CF airway cells viability, ATPlite luminescence, overnight; hits give low values; cells stimulated with P. aeruginosa culture filtrate. activity change (cytotoxicity), % at 5 µM. actives 0.36% (n = 360,000);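 active = corrected activity change at or below -50% at 5 µM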
Peg3 prom inh-1 – reduces Peg3 promoter-driven luciferase expression in HeLa | HeLa PEG-Prom luciferase reporter, luminescence, overnight | inhibition, % at 20 µM | actives 1.7% (n = 360,000);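 active = inhibition of at least 50% at 20 µM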
LGR2 inh – blocks bursicon-induced cAMP signaling via Drosophila LGR2. inhibition, % at 9.99 µM. AID 720647. actives 0.35% (n = 380,000). HEK293 LGR2, CRE-luciferase, bursicon-stimulated, 4 h;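 active = drop in luminescence signal, shown as inhibition above about 50% in the replicate tests, limit read from the data, passing the limit was not always enough; inconclusive = probably only some replicates passing the limit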;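 also: agonist challenge used bursicon conditioned medium at about half maximal strength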
Mdm2-MdmX conf – human Mdm2/MdmX binding inhibition, confirmed. actives 55% (n = 10,000). luminescent assay. shares compounds with Mdm2 MdmX PPI. inhibition, % at 8 µM. AID 489028; in the data active = inhibition above about 40%
FLuc counter – counter-screen for Mdm2/MdmX inhibitors: full-length luciferase; inhibition, % at 8 µM; SaOS-2 full-length luciferase counterscreen, luminescence; AID 504607; shares compounds with Mdm2 MdmX PPI; actives 77% (n = 6,200);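 active = mean inhibition at 8 µM reaching about 37%, which flags the compound as non-specific, limit read from the data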;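 also: p53-null SaOS-2 cells with luciferase driven by a doxycycline-inducible promoter; compound on cells about two nights before reading with doxycycline added after day one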
Peg3 prom inh-2 – Peg3 promoter inhibition confirmation; HeLa PEG-Prom luciferase reporter, luminescence, overnight; AID 602417; shares compounds with Peg3 prom inh-1; inhibition, % at 20 µM; actives 84% (n = 1,300);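 active = at 20 µM dose, 40% or more inhibition averaged across four replicates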
Active calls of the source: *; ? = inconclusive; . = no result shown.

SMILES	HSP90 refold inh	Mdm2 MdmX PPI	CF NFkB inh	KKLEB cytotox	Peg3 prom inh-1	LGR2 inh	Mdm2-MdmX conf	FLuc counter	Peg3 prom inh-2
CCOc1ccc(NC(=O)c2ccccc2O)cc1	1	-120	3	-4	-240	.	.	.	.
COc1ccccc1NC(=O)c1cc(-c2cc(OC)c(OC)c(OC)c2)nc2ccccc12	8	55*	29	-12	54*	13	29	.	74*
CCOc1ccc(N/C(SCc2cccc([N+](=O)[O-])c2)=C(/C#N)C(N)=O)cc1	0	-1	8	-6	38	28	.	.	.
COc1cc(C(=O)Nc2cccc(C)n2)ccc1OCC(=O)N1CCOCC1	.	-26	17	4	3	-6	.	.	.
COc1ccc(/C=C2\SC(=S)N(CCC(=O)N(CCO)Cc3ccccc3)C2=O)cc1OC	1	44	23	-10	78*	-28	.	.	14
CC(=O)NC(c1ccc(F)cc1)c1cccnc1 (stereo unspecified)	1	-10	-12	15	-6	.	.	.	.
COc1ccc(-c2ccc3c(c2)[C@@H]2[C@@H](CCN2C(=O)C2CCOCC2)[C@H](CO)N3C)cc1	.	.	.	.	.	-5	.	.	.
Cc1cc(C)c2nc(NNC(=O)c3ccc(S(=O)(=O)N4CCCC(C)C4)cc3)sc2c1 (stereo unspecified)	3	83*	11	3	66*	41	86*	45*	75*
COCc1ccc(CN2CCC(C(=O)Nc3cccc(-c4cccc(Cl)c4)c3)CC2)o1	0	78*	15	-9	103*	6	54*	58*	99*
COc1cc(CNCCN2CCOCC2)ccc1OCc1ccc(Cl)cc1Cl	0	53*	12	-4	57*	-20	20	.	79*
CN(C)CCNc1ncnc2c1sc1nc(N3CCCC3)c3c(c12)CC(C)(C)OC3	4	34	16	-16	57*	6	.	.	67*
C[C@@H]1CN([C@@H](C)CO)C(=O)c2cc(NS(=O)(=O)c3cccs3)ccc2O[C@@H](C)CCCCO[C@H]1CN(C)Cc1ccccc1	.	.	.	.	.	-15	.	.	.
Oc1ccc(/C=N/Nc2ccnc3cc(Cl)ccc23)c(O)c1	-1	27	-47	21	28	-9	.	.	.
COc1cc(-c2cccc([C@H]3[C@@H]4C=CC[C@@H](C)[C@@H]4C(=O)N3Cc3ccccc3)c2)cc(OC)c1OC	.	83*	3	-17	20	14	35	.	.
Cc1cc(N2CCN(C)CC2)ccc1NC(=O)c1c2c(nc3ccccc13)CCN(Cc1ccccc1)C2	8	100*	10	-76*	109*	.	100*	52*	87*
O=C(COC(=O)c1c2c(nc3ccccc13)/C(=C\c1cccs1)CCC2)Nc1ccccc1	-5	52*	-38	15	55*	29	11	.	60*
c1ccc2[nH]c(-c3cscn3)nc2c1	4	.	18	26	-182	-22	.	.	.
C[C@@H]1CN([C@H](C)CO)C(=O)CCCn2cc(nn2)CO[C@H]1CN(C)Cc1ccncc1	.	.	.	.	.	7	.	.	.
O=C(Nc1ccc2oc(-c3ccncc3)nc2c1)c1ccc([N+](=O)[O-])o1	0	56*	48	-20	102*	-5	44*	45*	98*
CCCS(=O)(=O)Nc1ccc(Nc2c3ccccc3nc3ccccc23)c(OC)c1	.	.	-152	-23	37	-3	.	.	.
CC1=NN(c2ccccc2)C(=O)/C1=C/C=C/c1ccccc1	-3	65*	40	11	113*	2	52*	49*	22
Oc1ccc(Cn2ccnc2)c2cccnc12	4	4	8	2	9	-19	.	.	.
O=C1CCC(=O)N1CN(C(=O)c1ccco1)c1ccc(Cl)c(Cl)c1	1	2	-1	-1	5	.	.	.	.
NC(=O)c1cc([N+](=O)[O-])ccc1NCc1ccc(N)cc1	.	31	29	-15	81*	-13	.	.	78*
C[C@H](CO)N1C[C@H](C)[C@H](CN(C)C)Oc2cc(C#CC3(O)CCCC3)ccc2S1(=O)=O	.	.	.	.	.	0	.	.	.
SMILES	HSP90 refold inh	Mdm2 MdmX PPI	CF NFkB inh	KKLEB cytotox	Peg3 prom inh-1	LGR2 inh	Mdm2-MdmX conf	FLuc counter	Peg3 prom inh-2
O=C(OCc1ccc(Br)cc1)c1ccncc1	1	-1	1	-12	-14	7	.	.	.
Nc1nc(Nc2cccc(F)c2)nc2ccccc12	0	-236	-17	-2	-223	.	.	.	.
N#CC1(NC(=O)COC(=O)c2ccccc2[N+](=O)[O-])CCCCC1	.	26	-6	8	-68	-1	.	.	.
CN(C)CCCN(C(=O)c1ccc(S(=O)(=O)N(C)Cc2ccccc2)cc1)c1nc2cc3c(cc2s1)OCO3	2	57*	17	-29	68*	9	31	.	89*
CCOC(=O)CSC1=NC(=O)/C(=C\c2ccc(Cl)cc2)S1	-1	23	9	-4	88*	.	.	.	0
O=C(Nc1cccc(F)c1)N1CC(=O)N2[C@H](CO)[C@@H](c3ccc(C#CCC4CCCC4)cc3)[C@H]2C1	.	.	.	.	.	1	.	.	.
Cc1cc(C(=O)c2ccc(C(C)(C)C)cc2)c(NC(=O)CCl)s1	-2	78*	26	-21	103*	5	-5	.	.
C[C@@H]1CN([C@H](C)CO)C(=O)Cc2cc(NC(=O)NC3CCCCC3)ccc2O[C@H]1CN(C)S(=O)(=O)c1ccc(F)cc1	.	.	.	.	.	-8	.	.	.
CCn1cnc2scc(-c3ccccc3)c2c1=O	0	4	13	-24	0	.	.	.	.
Cc1csc2nc(COC(=O)c3ccc(Cl)c([N+](=O)[O-])c3)cc(=O)n12	.	89*	26	-11	59*	13	8	.	-1
C[C@H](O)C#Cc1ccc2c(c1)O[C@H](CN(C)Cc1ccccn1)[C@@H](C)CN([C@H](C)CO)S2(=O)=O	.	.	.	.	.	-3	.	.	.
O=Nc1c2cc3ccccc3[nH]c-2c2ccccc12	.	.	-38	-4	-263	24	.	.	.
O=[N+]([O-])c1cc(Cl)cc(/C=N\Nc2ccccn2)c1O	-3	70*	85*	-93*	55*	.	77*	55*	55*
C[C@H](CO)N1C[C@H](C)[C@@H](CN(C)C(=O)NC2CCCCC2)Oc2c(NC(=O)c3nc4ccccc4s3)cccc2C1=O	.	.	.	.	.	11	.	.	.
